PP5 inh = inhibitors of human protein phosphatase 5 (PP5) | P53041 | AID 1987 | inhibition, % at 6.7 µM | 320,000 tested, 0.18% active | purified PP5c, OMFP substrate fluorescence;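 active = inhibition above the campaign's mean inhibition across all tested compounds plus 3 SD, cut at about 9.5% in these data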;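 note: 0% = DMSO only and 100% = 100 µM cantharidin control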
PREPL inhibitor = inhibitors of human prolyl oligopeptidase-like enzyme PREPL | inhibition, % at 5.96 µM | recombinant PREPL, fluorescence polarization activity-based probe | Q4J6C6 | 320,000 tested, 0.68% active; in the data active = inhibition above about 43%;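 note: 0% = enzyme with DMSO and 100% = wells lacking enzyme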
PP1 counter = blocks human PP1-alpha phosphatase, a PP5 counter-screen | purified PP1alpha, OMFP fluorescence | 320,000 tested, 0.9% active | inhibition, % at 6.7 µM | P62136;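 active = inhibition above the mean inhibition of all tested compounds plus 3 SD, computed separately for each screening campaign, cut at about 15% in these data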
TMEM16A inh = blocks the mouse calcium-activated chloride channel TMEM16A | Q8BHY3 | HEK293 TMEM16A/YFP iodide influx fluorescence, ionomycin | normalized B-score (activity score, 25-100; higher = stronger inhibition) at 10 µM | 310,000 tested, 1.2% active;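 active = ratio plate-corrected score three or more library SD toward inhibition, starting fluorescence score within five deviations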;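 note: score derived from kinetic fluorescence span divided by baseline fluorescence per well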
Target sequence (Q8BHY3 whole entry, looked up): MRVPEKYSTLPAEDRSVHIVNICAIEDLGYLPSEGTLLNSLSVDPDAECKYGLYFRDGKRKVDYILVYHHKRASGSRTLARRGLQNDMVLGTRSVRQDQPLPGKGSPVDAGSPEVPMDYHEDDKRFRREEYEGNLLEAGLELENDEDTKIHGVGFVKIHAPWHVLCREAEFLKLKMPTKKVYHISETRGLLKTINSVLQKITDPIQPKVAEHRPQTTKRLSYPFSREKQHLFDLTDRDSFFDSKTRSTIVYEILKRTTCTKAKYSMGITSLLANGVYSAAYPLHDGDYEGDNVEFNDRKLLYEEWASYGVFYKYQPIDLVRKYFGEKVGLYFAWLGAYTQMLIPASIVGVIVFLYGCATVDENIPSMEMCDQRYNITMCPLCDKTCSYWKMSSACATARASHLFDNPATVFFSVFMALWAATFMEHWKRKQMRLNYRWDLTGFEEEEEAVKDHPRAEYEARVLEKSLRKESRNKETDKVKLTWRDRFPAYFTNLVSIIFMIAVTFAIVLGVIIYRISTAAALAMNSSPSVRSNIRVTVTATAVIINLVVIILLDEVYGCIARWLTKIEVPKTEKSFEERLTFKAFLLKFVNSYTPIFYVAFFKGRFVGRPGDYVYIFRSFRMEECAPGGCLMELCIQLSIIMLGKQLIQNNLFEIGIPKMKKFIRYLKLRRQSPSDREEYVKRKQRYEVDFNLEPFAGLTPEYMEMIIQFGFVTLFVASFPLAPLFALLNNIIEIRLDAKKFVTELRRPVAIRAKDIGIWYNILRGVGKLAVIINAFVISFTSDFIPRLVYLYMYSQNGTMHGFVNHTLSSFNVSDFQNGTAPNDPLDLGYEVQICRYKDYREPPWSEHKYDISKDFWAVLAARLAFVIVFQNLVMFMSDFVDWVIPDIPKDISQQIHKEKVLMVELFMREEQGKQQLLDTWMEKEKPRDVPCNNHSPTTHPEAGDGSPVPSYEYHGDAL
TMEM16A act = activates or potentiates the mouse TMEM16A chloride channel; B-score at 10 µM; AID 623877; 340,000 tested, 0.3% active; HEK293 TMEM16A/YFP-H148Q/I152L, iodide quench fluorescence; active compounds read low;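 active = fluorescence-ratio B-score plate-corrected deviation score at least 3 library SD below zero, with starting fluorescence score within 5 deviations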;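 note: channel opened by trigger with iodide after compound preincubation; score built on the fluorescence ratio of max minus min over baseline; more negative score means more quench and so TMEM16A activation or potentiation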
DNA FID counter = counter-screen for HCV NS3 helicase inhibitors: DNA intercalator displacement; DNA fluorescent intercalator displacement, fluorescence; inhibition, % at 7.9 µM; 290,000 tested, 0.17% active; in the data active = inhibition above about 37%;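 note: 0% = vehicle and 100% = reference compound; higher means more ethidium bromide displaced from hairpin DNA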
TMEM16A reconf = re-confirmation of mouse TMEM16A chloride channel inhibitors. HEK293 TMEM16A/YFP-H148Q, iodide quench fluorescence; ionomycin added to raise cell calcium. shares compounds with TMEM16A inh. inhibition, % at 10 µM. 2,300 tested, 39% active;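 active = mean duplicate percent inhibition, scaled so buffer wells are 0 and the reference blocker 100, over three buffer SD above buffer mean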
HEK293 Ca mobil = alters calcium mobilization in TMEM16A HEK293 cells, counter-screen | shares compounds with TMEM16A inh | TMEM16A/YFP HEK293, Fluo4 calcium mobilization | calcium response (% of ionomycin), % at 10 µM | 2,300 tested, 2% active | AID 652231;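 active = duplicate-averaged calcium signal over 20% of the ionomycin maximum, relative to buffer baseline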;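 note: each well's signal is peak minus trough fluorescence divided by its pre-addition baseline; 0% = buffer wells and 100% = ionomycin wells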
YFP-HEK293 quench = acts in parental YFP-HEK293 cells lacking TMEM16A, counter-screen; shares compounds with TMEM16A inh; iodide YFP quench, ionomycin; YFP ratio F(max-min)/F0 at 10 µM; 2,300 tested, under 10 active; AID 652233;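 active = yellow fluorescent protein signal ratio exceeding the buffer control mean by over 5 SD of those controls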;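 note: ratio is mean of duplicate wells from kinetic YFP trace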
ClC-1 inh = rat ClC-1 inhibition, TMEM16A specificity screen | shares compounds with TMEM16A inh | CHO ClC-1-YFP, iodide influx fluorescence quench; iodide control reads 0, buffer control 100 | ratio percent, % at 10 µM | 2,300 tested, under 10 active;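 active = duplicate-mean ratio percent above the mean of iodide-only control wells, which defines zero, plus 5 of their SD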;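 note: higher percent means stronger block of ClC-1 iodide influx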
* hit, by the source's call; i = inactive; . = not tested or not shown. An excerpt weighted towards active compounds, which were near 2.7% of everything screened.

SMILES	PP5 inh	PREPL inhibitor	PP1 counter	TMEM16A inh	TMEM16A act	DNA FID counter	TMEM16A reconf	HEK293 Ca mobil	YFP-HEK293 quench	ClC-1 inh
COCC(=O)Nc1ccc(C)c(Cl)c1	1	-7	-3	100*	i	0	i	i	-1	-4
CC1(NC(=O)NCc2ccccc2)CCS(=O)(=O)C1 (stereo not drawn)	1	6	-5	i	i	-2	.	.	.	.
COCC1CCN(C(=O)c2cc(COc3ccc4ncccc4c3)on2)CC1	-1	2	-8	25*	i	-14	32%*	i	-0.89	-13
Cc1cc(S(=O)(=O)N2CCN(Cc3ccc4c(c3)OCO4)CC2)cc(C)c1N1CCCC1=O	2	-6	-2	100*	i	0	33%*	i	-1.1	-14
Cc1cc(S(=O)(=O)Nc2ccc3cn[nH]c3c2)c(C)cc1Cl	4	-19	7	25*	i	-11	16%*	i	-0.96	-12
Cc1sc2ncnc(SCC(=O)NCC3CCCO3)c2c1C (stereo not drawn)	2	-1	0	.	i	.	.	.	.	.
O=C(Nc1c(F)cc(F)cc1Br)c1cc(-c2ccc(O)cc2)on1	4	-6	-1	i	i	-4	.	.	.	.
O=C(Nc1ccc(Br)cn1)c1cccc2c1-c1ccccc1C2=O	1	4	-3	i	i	-1	.	.	.	.
Cc1ccc(NC(=O)CN(C)C(=O)COC(=O)CNS(=O)(=O)c2ccc(F)c(F)c2F)cc1	1	4	-4	i	i	.	.	.	.	.
CCN(CC1COc2ccccc2O1)C(=S)NC1CC2CCC1C2 (stereo not drawn)	0	2	-1	100*	i	-8	i	i	-0.83	-10
CCN(CC)CCOCCn1c(C)ccc1C	.	.	.	.	i	.	.	.	.	.
CC(OC(=O)c1ccc(O)cc1)C(=O)Nc1cc(C(F)(F)F)ccc1Cl (stereo not drawn)	2	2	-3	25*	i	-11	58%*	i	-0.94	-18
CCN(C1CCCCC1)S(=O)(=O)c1ccc(OC)c(C)c1	6	-18	4	100*	i	-23	i	i	-1.2	-4
Cc1ccccc1NS(=O)(=O)c1cc(C(=O)NCCC2=CCCCC2)ccc1C	2	11	-3	i	i	-23	.	.	.	.
O=C(Nn1c(-c2ccc(Br)cc2)nc2ccccc2c1=O)c1ccc([N+](=O)[O-])cc1	4	-13	-2	25*	i	7	i	i	-1.1	-8
Cc1occc1C(=O)N/N=C/C=C/c1ccc(N(C)C)cc1	0	12	0	i	i	-9	i	i	-1.1	-8
Cc1ccccc1OCC(=O)N1N=C(C(F)(F)F)CC1(O)C(C)(C)C (stereo not drawn)	3	-6	4	25*	i	-32	i	i	-1.1	-4
O=c1cc(C(F)(F)F)[nH]c2c(OC(F)(F)F)cccc12	-2	-4	-2	100*	i	3	28%*	i	-1.1	-16
CCN(CC)S(=O)(=O)c1cccc(NC(=O)CN2C(=O)NC3(CCC(C)CC3)C2=O)c1 (stereo not drawn)	.	.	.	.	i	.	.	.	.	.
O=S(=O)(Nc1nc(-c2ccccc2)cs1)c1cccc(C(F)(F)F)c1	7	15	2	100*	i	-27	25%*	i	-1	-20
O=C(OCC(=O)N1CCc2ccccc21)c1c2c(nc3ccccc13)CCCCC2	3	-3	-3	100*	i	-6	i	i	-1.2	-13
Cn1c(SCc2cccc(F)c2)nnc1-c1ccccn1	4	1	1	i	i	-10	.	.	.	.
C=CCn1c(SCC(=O)N2CCOCC2)nc2scc(-c3ccco3)c2c1=O	1	9	8	i	i	-15	.	.	.	.
CCCN(CCC)C(=O)c1cn(C)c2ccc(S(=O)(=O)N3CCCC3)cc2c1=O	2	3	4	i	i	-25	.	.	.	.
CC1=CC(C)(C)N(S(=O)(=O)c2ccc(C)cc2)c2cc(C)ccc21	4	-2	0	25*	i	-8	i	i	-1.2	-10
SMILES	PP5 inh	PREPL inhibitor	PP1 counter	TMEM16A inh	TMEM16A act	DNA FID counter	TMEM16A reconf	HEK293 Ca mobil	YFP-HEK293 quench	ClC-1 inh
Cc1onc(-c2ccccc2)c1C(=O)NC(=S)NNC(=O)c1ccncc1	3	-5	-3	i	i	-1	.	.	.	.
O=C(NNC(=S)Nc1ccc(Br)cc1)c1ccc(N2CCOCC2)c([N+](=O)[O-])c1	6	17	6	i	i	4	.	.	.	.
COc1ccc(/C=C/C(=O)OCC(=O)NC(=O)NC(C)(C)C)cc1	1	4	-3	i	i	-21	.	.	.	.
O=C1C(=O)c2ccc(-c3ccccc3)cc2-c2ccccc21	3	13	0	i	i	4	.	.	.	.
O=C(Cn1nc(CNc2ccc(Cl)cc2)[n+]2c1CCCCC2)c1ccccc1	-2	10	1	i	i	10	.	.	.	.
CCOC(=O)CC(=O)CSc1nc2c(sc(=S)n2-c2ccc(C)c(C)c2)c(=O)[nH]1	2	-4	7	25*	.	-33	i	i	-1.1	-12
CC(=O)c1c[nH]c2ccc(C)cc2c1=O	-1	-3	-4	100*	i	-1	i	i	-0.89	-9
COC(=O)c1ccc(O)c(Sc2cc(C(=O)OC)ccc2O)c1	0	7	-3	100*	i	-13	19%*	i	-1.2	-4
COc1ccc(NS(=O)(=O)c2ccc(OC)c(N(C)S(=O)(=O)c3ccc(Cl)cc3)c2)cc1	5	24	5	100*	i	-19	i	i	-1.1	-18
CNC(=S)NNC(=O)c1cc(C(C)(C)C)nn1Cc1ccc(F)cc1	1	0	-4	i	i	-10	.	.	.	.
O=C(CN1C(=O)c2cccnc2Oc2ccc(Cl)cc21)NCCC1=CCCCC1	-1	0	-2	i	i	-28	.	.	.	.
COc1cc(-c2nc(S(=O)(=O)c3ccccc3)c(N3CCOCC3)o2)cc(OC)c1OC	1	16	-3	100*	i	-7	i	i	-1	-7
OCCCn1c(-c2ccccc2)csc1=Nc1ccccc1	0	12	0	100*	i	-21	28%*	i	-1	-8
O=C(Nc1nc(-c2ccccc2)cs1)C1COc2ccccc2O1 (stereo not drawn)	2	-18	0	i	i	-11	.	.	.	.
